Source: the OligoGym collection

biological target: PPP2R2B; experiment: pooled miR-30 sensor sort-seq; sequence = guide strand; conditions: shRNA
Further: reference of the scale not given here.

In order of falling sensor-assay potency score (higher = more potent):
1. TTCTATTTCTAAACTCTTCAGG  0.0206
2. TTCTATTCCAATCATTTCCTGT  -0.465
3. TTGACTAGTATTCAGTATGTGA  -0.666

biological target: PPP2R4; experiment: as above; conditions: shRNA

In order of rising sensor-assay potency score (higher = more potent):
1. TATTTGGTCATCCACCCGGAGC  -1.25
2. TGGAACTGTGTGGATCTCCTTT  -1.01
3. TTTTGGAATGATGAAGTTCTGA  -0.939
4. TTTAATCTGAACAGCAATGAGG  -0.87
5. TTTAGGTAAACAGCCACCTCAG  -0.616
6. TTGAGGGTAAGGATGAATCCGA  -0.403
7. TTCTCATCCACAAAGTGTCTGG  -0.351
8. TTGAAGACAATAGCTATTTGGT  -0.254
9. TTTGGAATGATGAAGTTCTGAG  -0.0141
10. TTCATCTCGGTAATAAACAGGA  0.112
11. TCTGCTTCCTCGGAGACTCTGT  0.193
12. TTGAAGTGCTGGATCACAGGGA  1.03

biological target: PPP3R1; experiment: as above; conditions: shRNA

In order of falling sensor-assay potency score (higher = more potent):
1. TTTGCTGTAACTGTGTATCTTT  0.559
2. TAGCCTTTTAATTTCATCCGCA  0.489
3. TTCAATAACACTTAGTTGGCTT  0.15
4. TAAAATCACAACTAGCACTTAA  -0.328
5. TCTCCTTTGACACTGAACTGAG  -0.401
6. TTAAATCTCTTTCCTAGCCTTT  -0.556
7. TTTTTGTGGATATCTAGGCCAC  -0.626
8. TTTTGTCTACAATTTGCTGTAA  -0.67
9. TTATCTGCATTTATTATGGTTT  -0.79
10. TTTGTCTACAATTTGCTGTAAC  -1.15
11. TTACTCGCTGTACTAAAGGATT  -1.35
12. AATATAGCCATCTTTATCCATG  -1.54

biological target: PPY; experiment: as above; conditions: shRNA

In order of falling sensor-assay potency score (higher = more potent):
1. TATCTACGGAGATCAGCTGCAT  0.435
2. TGTATCTACGGAGATCAGCTGC  0.303
3. TCTGGTGTGGCATTGTCCCCTG  0.0817
4. TGATGTATCTACGGAGATCAGC  -1.04
5. TAACAGAGCCACGCAGGTGGAC  -1.08
6. ATCTACGGAGATCAGCTGCATA  -1.14
7. TGTAGTAACAGAGCCACGCAGG  -1.22
8. TACTGGGCCATCTGCTCTGGTG  -1.25
9. AGCATGTTGATGTATCTACGGA  -1.31
10. TCCTCTTTGTGTCTTTTCCCAT  -1.36
11. ATCAGCTGCATACTGGGCCATC  -1.61
12. TGTTGATGTATCTACGGAGATC  -1.64
